dFosB act = activators of mouse delta FosB homodimer; P13346; purified delta FosB, TAMRA-CDK5 oligo fluorescence polarization; percent of positive-control signal above neutral wells; activation, % at 25 µM; hit rate 0.99% among 340,000; AID 493131;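 active = mean activation above about 17%, with every replicate also reaching it, limit read from the data, passing the limit was not always enough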
ZTA DNA inh = blocks Epstein-Barr virus ZTA, an EBNA-1 counter-screen | P03206 | ZTA-DNA binding, fluorescence polarization | inhibition, % at 11 µM | hit rate 0.15% among 320,000 | AID 2234; in the data active = inhibition above about 33%
Target sequence (P03206 whole entry, looked up): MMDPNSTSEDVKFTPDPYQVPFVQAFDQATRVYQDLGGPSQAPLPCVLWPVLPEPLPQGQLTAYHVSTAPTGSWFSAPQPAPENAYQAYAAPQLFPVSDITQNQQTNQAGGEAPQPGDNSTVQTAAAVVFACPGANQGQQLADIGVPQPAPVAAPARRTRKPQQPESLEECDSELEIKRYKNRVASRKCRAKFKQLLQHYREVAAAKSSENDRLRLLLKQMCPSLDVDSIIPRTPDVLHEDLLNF
EBNA-1 inh = blocks EBNA-1 binding to DNA | EBNA-1 DNA binding, fluorescence polarization | hit rate 0.34% among 300,000 | inhibition, % at 14.8 µM | AID 1950; in the data active = inhibition above about 28%
TPT1 inh = C. albicans TPT1 enzyme inhibition. recombinant caTPT1, FP RNA substrate dephosphorylation. hit rate 0.81% among 300,000. AID 1962. inhibition, % at 5 µM;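 active = inhibition above the mean of all tested compounds plus 3 SD, set per screening campaign, cut at about 24% in these data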;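 note: plate controls were DMSO alone for no effect and ferristatin control at 100 nM for full effect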
GRIN3A LBD mod = NR3A (human) ligand-binding domain modulation | Tm shift relative to glycine control, % at 25 µM | NR3A LBD differential scanning fluorimetry, Tm shift; 0% = protein alone, 100% = glycine-bound protein | hit rate 2.5% among 340,000;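 active = melting temperature shift of at least 10% of the positive control shift, at one fixed dose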
Rpn11 block = blocks the human proteasome subunit Rpn11; O00487; human 26S proteasome, Ub4-pepOG fluorescence polarization; 20S core pre-blocked with epoxomicin; inhibition, % at 20 µM; hit rate 0.59% among 360,000;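 active = inhibition at 20 µM, scaled to each plate's controls, above about 33%, limit read from the data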
Target sequence (O00487 whole entry, looked up): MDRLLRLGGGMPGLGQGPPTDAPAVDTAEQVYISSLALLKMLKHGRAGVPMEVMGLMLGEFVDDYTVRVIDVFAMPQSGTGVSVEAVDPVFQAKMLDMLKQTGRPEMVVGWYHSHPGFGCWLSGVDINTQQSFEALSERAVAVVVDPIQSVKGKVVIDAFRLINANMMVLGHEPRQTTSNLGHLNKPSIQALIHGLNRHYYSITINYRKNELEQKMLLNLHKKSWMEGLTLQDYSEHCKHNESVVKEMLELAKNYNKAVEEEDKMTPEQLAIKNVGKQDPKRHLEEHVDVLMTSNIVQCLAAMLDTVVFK
An asterisk follows results filed as active; . = not tested or not shown. Rows were chosen to be rich in hits. Some 4.5% of all compounds tested hit in one or more screens of this group.

SMILES	dFosB act	ZTA DNA inh	EBNA-1 inh	TPT1 inh	GRIN3A LBD mod	Rpn11 block
O=C(O)c1cc(O)c2c(c1)[C@H]([C@H]1c3cc(C(=O)O)cc(O)c3C(=O)c3c(O[C@@H]4O[C@H](CO)[C@@H](O)[C@H](O)[C@H]4O)cccc31)c1cccc(OC3O[C@H](CO)[C@@H](O)[C@H](O)[C@H]3O)c1C2=O (stereo partly specified)	-9.4	13.6	93.8*	74.6*	25.6*	21.0
CC(C)CNC(=O)c1ccccc1NC(=O)CSCc1ccccc1	2.0	-3.0	1.4	1.5	13.6*	-1.8
CS(=O)(=O)N(CC(=O)Nc1ccc(CC#N)cc1)c1ccc(C23CC4CC(CC(C4)C2)C3)cc1	1.6	-4.6	-1.8	-2.0	26.3*	0.2
O=C(NCc1ccc2c(c1)OCO2)C1CCC(=O)N1C1CCCC1 (stereo unspecified)	-2.2	-9.5	-8.2	-2.0	-0.6	-1.4
COc1ccc(/C=N/NC(=O)c2ccncc2)c(OC)c1	9.5	-19.9	4.2	-0.6	19.9*	-3.1
O=C(COC(=O)/C=C/c1ccc(S(=O)(=O)N2CCOCC2)cc1)Nc1ccccc1F	6.2	.	.	.	-2.1	-3.3
O=C(Nc1nc(-c2cc(Cl)sc2Cl)cs1)c1cccs1	-13.9	3.4	-18.3	-1.2	13.7*	10.2
Cc1noc(NS(=O)(=O)c2ccc(NC(=O)CCN3C(=O)c4ccccc4C3=O)cc2)c1C	-3.2	-13.5	1.1	-3.0	14.1*	4.3
COc1ccc(Nc2ccc(Cl)nn2)cc1	5.3	-7.1	0.8	-0.2	-1.8	1.6
CC(=O)N1c2ccc(S(=O)(=O)N3CCCC(C(=O)NCc4ccccc4)C3)cc2CC1C (stereo unspecified)	-6.4	-22.8	-11.0	0.3	-0.9	-9.5
O=C(O)c1ccccc1-c1csc(-c2ccccc2)n1	1.0	9.5	12.6	1.0	-13.9	-11.0
Cc1ccc2nc(-c3ccc(NC(=S)NCCC(C)C)cc3)sc2c1	0.6	9.0	0.9	0.9	23.7*	3.1
O=S(=O)(NCCNS(=O)(=O)c1c(F)cccc1F)c1ccc2c(c1)OCCO2	-0.9	.	.	.	-8.4	2.2
C/C(=N\N1CCN(C2c3ccccc3-c3ccccc32)CC1)c1ccncc1	-9.3	21.8	0.0	0.2	15.1*	3.6
CC(=O)C1=C(C)Nc2ncnn2C1c1ccccc1F (stereo unspecified)	3.1	3.4	12.3	-3.1	0.1	3.0
O=C(Cc1cccs1)Nc1cccc(-c2nc3cc4ccccc4cc3[nH]2)c1	12.9	15.3	3.2	-1.3	28.4*	11.0
Cc1cccnc1NC(=O)Cn1nc(-c2ccccc2)oc1=S	-3.0	10.2	14.0	-2.6	0.8	-1.2
CC(C)CC(=O)NC(=S)Nc1ccccc1C(F)(F)F	0.6	-19.2	-2.1	-4.3	-0.5	3.8
CCOC(=O)c1c(C)n(C)c2cc(-c3cccc(C(F)(F)F)c3)c(O)cc12	-5.6	-7.2	5.7	-1.7	12.6*	-5.1
COc1ccc(C(NC(=O)C2CCN(CCOc3ccc(Cl)cc3Cl)CC2)c2ccccn2)cc1 (stereo unspecified)	.	.	.	.	.	-0.4
O=C1C2C(C(=O)N1Cc1ccco1)C1C=CC2C12CC2 (stereo unspecified)	-9.0	-14.6	-8.1	-0.6	-1.1	0.9
CN1C(=O)Cc2cc(S(=O)(=O)N3CCN(c4cccc(C(F)(F)F)c4)CC3)ccc21	-1.8	0.6	3.3	-0.8	24.3*	16.1
COc1ccc(/C=N/NC(=O)c2ccc3nc[nH]c3c2)cc1	.	-3.2	-5.5	-0.2	14.6*	1.9
O=C1OCCN1C(=O)[C@H]1[C@H](c2ccc(Cl)cc2)C(c2ccccc2)=NN1c1ccc(Br)cc1	-12.0	.	.	.	15.4*	2.8
Cc1ccc2c(c1C)NC(C(=O)O)C1CC=CC21 (stereo unspecified)	-7.8	4.6	10.1	26.0*	2.2	33.8
SMILES	dFosB act	ZTA DNA inh	EBNA-1 inh	TPT1 inh	GRIN3A LBD mod	Rpn11 block
O=C(c1ccc([N+](=O)[O-])cc1)N1CCN=C1SCc1ccccc1	-4.1	-0.1	3.0	-0.4	0.9	-3.4
O=C(Nn1c(O)c(C=C2N=c3ccccc3=N2)sc1=S)c1ccccc1Cl	-7.0	1.0	-3.4	3.5	23.2*	20.4
CC(C)=CCc1c2c(c3occ(-c4ccc(O)c(O)c4)c(=O)c3c1O)C=CC(C)(C)O2	-20.9	.	.	.	26.8*	6.4
O=C(Nc1ccc(NC(=O)c2cccs2)cc1)c1ccccc1	4.9	-8.3	-9.5	-2.6	15.9*	-0.1
CSc1nc2ccc(NC(=O)c3ccc(F)c(F)c3)cc2s1	-8.0	-6.3	1.4	2.7	28.3*	-1.7
Clc1nc(NCCc2ccccc2)c2cn[nH]c2n1	-6.8	.	.	.	-6.3	1.6
COc1ccc(OC)c(S(=O)(=O)n2nc(-c3ccccc3)cc2N)c1	-1.0	4.1	-0.7	-0.8	21.9*	-0.5
CC(CCc1ccccc1)NC(=O)CN1C(=O)NC2(CCCCC2C)C1=O (stereo unspecified)	-10.2	-1.7	.	.	1.1	-0.1
COc1ccccc1OCCCOc1c(C)cc(C)cc1Br	-2.9	-3.6	-0.8	-2.5	16.4*	1.4
Cn1c2ccccc2c2cc([N+](=O)[O-])ccc21	-1.3	-4.5	-4.1	-1.6	-2.9	1.5
CC1(C)C(/C=C/C=C/C=C/C=C2\N(CCCCS(=O)(=O)O)c3ccc4ccccc4c3C2(C)C)=[N+](CCCCS(=O)(=O)[O-])c2ccc3ccccc3c21	-15.0	60.9*	50.7*	75.3*	-8.8	26.9
CCN(C(=O)COC(=O)CCOc1ccccc1)c1c(N)n(Cc2ccccc2)c(=O)[nH]c1=O	-6.6	15.7	.	.	1.8	3.5
CCCCc1c(O)nc(SCC(=O)N2CCOCC2)n(-c2ccc(C)cc2)c1=O	.	.	.	.	.	-1.9
COc1ccc2cc3cc(C(=O)Nc4ccc5c(c4)OCCO5)oc3nc2c1	5.9	11.0	7.6	-2.4	26.3*	4.4
COc1ccc2ccccc2c1/C=N/NC(=O)c1sc(N)c(C#N)c1C	15.5	0.4	5.6	9.5	17.4*	39.6
O=C(CCc1nc2cccnc2n1Cc1ccccc1)NCCc1ccc(Cl)cc1	-7.5	8.8	8.6	-5.3	11.0*	-2.7
O=S(=O)(SC1=NCCN1)c1ccccc1	1.8	.	.	.	-1.6	-3.0
COc1ccccc1NS(=O)(=O)c1cccc(C(=O)N2CCCCCCC2)c1	-0.8	-13.7	-7.3	-0.9	-0.6	13.4
Cc1nnc(NC(=O)C(C)Sc2nnc(-c3ccco3)n2C)s1 (stereo unspecified)	-4.9	-9.7	5.7	-2.6	-0.9	-1.3
O=C(Nc1cccc(S(=O)(=O)N2CCOCC2)c1)c1cn(-c2ccccc2)nc1-c1ccccc1	8.6	8.3	4.7	0.2	5.9	0.3
Cc1ccc(-c2ccc(/C=N/NC(=S)Nc3ccccc3)o2)cc1[N+](=O)[O-]	-6.8	7.5	5.8	1.6	27.0*	5.2
Clc1ccc(Nc2nc(-c3ccncc3)cs2)cc1	1.2	9.5	7.7	-0.1	10.5*	-0.2

Screening results as filed in PubChem.
